From PubChem BioAssay AID1159580 (chemical genetic matrix, 2015)
The campaign covered roughly 5,500 compounds. About 2,000 (36%) were called active. Another 18% or so got no clear call; they are omitted. Rule as the data show it: active = normalized growth mostly below about 0.91 (no sharp cut-off); inconclusive = no clear call, values can overlap the other calls; inactive = mostly above about 0.92. Some of the results follow.

Experiment: chemical genetic growth profiling, strain panel (AID 1159580);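 also: tested at 20 µM; growth read once vehicle control cultures reached saturation at 30 °C; 1 = growth at the plate median or of vehicle wells; lower values mean less growth of the strain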
Conditions: S. cerevisiae deletion strains, growth OD

Measured: normalized growth

CCC1(O)CC(OC2CC(N(C)C)C(OC3CC(O)C(OC4CCC(=O)C(C)O4)C(C)O3)C(C)O2)c2c(cc3c(c2O)C(=O)c2c(O)cccc2C3=O)C1C(=O)OC (stereo not drawn)
inactive: locus YAL013W, strain DEP1, stronger effect = lower value 0.986 | locus YBR021W, strain FUR4, stronger effect = lower value 1.07 | locus YBR229C, strain ROT2, stronger effect = lower value 1 | locus YCL029C, strain bik1, stronger effect = lower value 1 | locus YDL035C, strain GPR1, stronger effect = lower value 0.978 | locus YDL074C, strain BRE1, stronger effect = lower value 0.998 | locus YDL101C, strain DUN1, stronger effect = lower value 0.992 | locus YDL134C, strain PPH21, stronger effect = lower value 1.01 | locus YDL185W, strain tfp1, stronger effect = lower value 1.01 | locus YDL192W, strain arf1, stronger effect = lower value 1.01 | locus YDR101C, strain arx1, stronger effect = lower value 1.01 | locus YDR150W, strain NUM1, stronger effect = lower value 1 | locus YDR162C, strain NBP2, stronger effect = lower value 0.981 | locus YDR318W, strain mcm21, stronger effect = lower value 1.01 | locus YDR388W, stronger effect = lower value 1.01 | locus YDR502C, strain sam2, stronger effect = lower value 1 | locus YEL061C, strain CIN8, stronger effect = lower value 1.01 | locus YER110C, stronger effect = lower value 1.01 | locus YER155C, strain BEM2, stronger effect = lower value 1.01 | locus YER167W, strain BCK2, stronger effect = lower value 1.01 | locus YGL078C, strain dbp3, stronger effect = lower value 1.01 | locus YGL086W, strain mad1, stronger effect = lower value 0.992 | locus YGL248W, strain PDE1, stronger effect = lower value 0.981 | locus YGR135W, strain pre9, stronger effect = lower value 1.01 | locus YGR229C, strain SMI1, stronger effect = lower value 0.96 | locus YGR252W, strain gcn5, stronger effect = lower value 1.03 | locus YHR030C, strain SLT2, stronger effect = lower value 1 | locus YHR079C, strain IRE1 (second series), stronger effect = lower value 1.01 | locus YHR094C, strain hxt1, stronger effect = lower value 1.01 | locus YHR129C, strain ARP1, stronger effect = lower value 0.995 | locus YHR200W, strain rpn10, stronger effect = lower value 1.01 | locus YIL066C, strain RNR3, stronger effect = lower value 1 | locus YIL073C, strain SPO22, stronger effect = lower value 1.04 | locus YIL125W, strain kgd1, stronger effect = lower value 1 | locus YIR030C, strain dcg1, stronger effect = lower value 1.01 | locus YJL095W, strain BCK1, stronger effect = lower value 0.983 | locus YJL134W, strain LCB3, stronger effect = lower value 1.01 | locus YJL168C, strain set2, stronger effect = lower value 1.01 | locus YJL187C, strain SWE1 (second series), stronger effect = lower value 0.998 | locus YJR043C, strain POL32, stronger effect = lower value 0.986 | locus YJR075W, strain HOC1, stronger effect = lower value 0.975 | locus YKL009W, strain mrt4, stronger effect = lower value 1.01 | locus YKL068W, stronger effect = lower value 1 | locus YKL085W, strain MDH1 (second series), stronger effect = lower value 0.993 | locus YKL085W, strain MDH1, stronger effect = lower value 0.993 | locus YKR001C, strain vps1, stronger effect = lower value 1.01 | locus YLR039C, strain RIC1, stronger effect = lower value 0.981 | locus YLR058C, strain SHM2, stronger effect = lower value 1 | locus YLR102C, strain apc9, stronger effect = lower value 1.01 | locus YLR262C, strain YPT6, stronger effect = lower value 0.958 | locus YLR268W, strain sec22, stronger effect = lower value 0.98 | locus YLR330W, strain CHS5, stronger effect = lower value 1 | locus YLR342W, strain FKS1 (second series), stronger effect = lower value 0.976 | locus YLR371W, strain rom2, stronger effect = lower value 1.01 | locus YLR418C, strain cdc73, stronger effect = lower value 1.01 | locus YML016C, strain PPZ1, stronger effect = lower value 0.997 | locus YML124C, strain tub3, stronger effect = lower value 0.999 | locus YMR078C, strain ctf18, stronger effect = lower value 1.01 | locus YMR223W, strain ubp8, stronger effect = lower value 1 | locus YMR263W, strain SAP30, stronger effect = lower value 0.998 | locus YMR307W, strain GAS1, stronger effect = lower value 0.601 | locus YNL067W, strain RPL9B, stronger effect = lower value 0.992 | locus YNL233W, strain BNI4, stronger effect = lower value 0.997 | locus YNL250W, strain rad50, stronger effect = lower value 0.999 | locus YNL271C, strain bni1, stronger effect = lower value 1 | locus YNL298W, strain CLA4, stronger effect = lower value 1.02 | locus YNL307C, strain MCK1, stronger effect = lower value 1.01 | locus YNR052C, strain pop2, stronger effect = lower value 0.996 | locus YOL006C, strain TOP1, stronger effect = lower value 0.812 | locus YOL012C, strain htz1 0.589 | locus YOL147C, strain pex11, stronger effect = lower value 1.01 | locus YOR061W, strain CKA2, stronger effect = lower value 1 | locus YOR069W, strain VPS5, stronger effect = lower value 1 | locus YOR136W, strain idh2, stronger effect = lower value 1 | locus YOR144C, strain elg1, stronger effect = lower value 1 | locus YOR184W, strain ser1, stronger effect = lower value 0.982 | locus YOR316C, strain cot1, stronger effect = lower value 1.01 | locus YPR119W, strain clb2, stronger effect = lower value 1.02 | locus YPR141C, strain kar3, stronger effect = lower value 0.986 | locus YPR163C, strain tif3, stronger effect = lower value 1.02 | locus YPR167C, strain met16, stronger effect = lower value 1 | strain wtn01, stronger effect = lower value 0.983
active: locus YML032C, strain rad52, stronger effect = lower value 0.893
